The values below come from article PMC4336329 (PLoS ONE, 2015).

In all, about 310,000 compounds went through this assay and about 14,000 (4.5%) showed an effect of 50% or more. The effect is printed as a negative number. Many of the other results were omitted from the sample, so strong results are more common in it than they were.
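Note: peak tail current of the secondary pulse compared with the same well before compound.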

The target of the experiment is human ether-à-go-go-related gene (hERG) potassium channel (human, UniProt Q12809). The experiment in a line: primary screen, population patch clamp on CHO cells stably expressing hERG; higher = less effect of the substance.
Sequence of human ether-à-go-go-related gene (hERG) potassium channel (Q12809 whole entry, looked up): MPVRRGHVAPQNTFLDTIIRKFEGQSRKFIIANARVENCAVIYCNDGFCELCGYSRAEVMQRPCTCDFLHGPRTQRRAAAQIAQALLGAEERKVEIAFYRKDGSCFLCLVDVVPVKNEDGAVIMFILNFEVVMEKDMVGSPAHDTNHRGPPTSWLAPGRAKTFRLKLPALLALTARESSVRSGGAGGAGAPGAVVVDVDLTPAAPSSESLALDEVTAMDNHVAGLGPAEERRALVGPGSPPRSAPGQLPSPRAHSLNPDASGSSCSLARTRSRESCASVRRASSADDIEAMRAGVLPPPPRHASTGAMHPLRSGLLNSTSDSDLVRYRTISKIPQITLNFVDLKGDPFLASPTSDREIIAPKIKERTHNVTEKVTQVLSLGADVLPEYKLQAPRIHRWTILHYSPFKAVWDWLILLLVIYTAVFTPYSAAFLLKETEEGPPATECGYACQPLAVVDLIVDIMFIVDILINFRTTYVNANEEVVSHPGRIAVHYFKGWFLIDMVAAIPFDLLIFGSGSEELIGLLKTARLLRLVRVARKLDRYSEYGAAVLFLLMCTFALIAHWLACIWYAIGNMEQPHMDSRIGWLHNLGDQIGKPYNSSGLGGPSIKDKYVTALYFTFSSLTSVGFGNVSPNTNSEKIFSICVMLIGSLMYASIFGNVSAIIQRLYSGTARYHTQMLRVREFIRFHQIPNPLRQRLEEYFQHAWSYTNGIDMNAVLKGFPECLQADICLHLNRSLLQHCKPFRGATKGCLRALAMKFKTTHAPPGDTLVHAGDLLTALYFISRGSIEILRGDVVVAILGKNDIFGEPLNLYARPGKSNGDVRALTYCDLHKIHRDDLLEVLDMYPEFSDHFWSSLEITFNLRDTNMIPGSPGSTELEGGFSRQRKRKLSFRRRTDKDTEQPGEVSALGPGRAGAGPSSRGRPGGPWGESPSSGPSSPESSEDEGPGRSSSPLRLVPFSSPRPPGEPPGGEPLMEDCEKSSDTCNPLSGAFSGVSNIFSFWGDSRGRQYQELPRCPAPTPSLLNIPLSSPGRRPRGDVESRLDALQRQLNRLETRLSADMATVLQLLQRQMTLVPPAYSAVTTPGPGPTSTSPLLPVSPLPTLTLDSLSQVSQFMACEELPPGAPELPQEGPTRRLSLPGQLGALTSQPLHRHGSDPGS
As to `Cc1cccc(N(C(=O)CNC(=O)c2ccco2)C(C(=O)NCC2CCCO2)c2ccccc2)c1` (stereo not shown), the “hERG current change (%, negative = inhibition) at 10uM” value was 9.57%.
As to `O=C(Cc1ccccc1)Nc1ncccc1Cl`, the “hERG current change (%, negative = inhibition) at 10uM” value stood at 6.6%.
The result for `O=c1cc(CN2CCN(Cc3ccccc3)CC2)c2cc(O)ccc2o1` reads -68.2%.
`Oc1ccccc1-c1nc(NCC2CCCO2)c2ccccc2n1` (stereo not shown): the “hERG current change (%, negative = inhibition) at 10uM” value is listed as 19%.
As for `C=CCNC(=O)/C(C#N)=C/c1c(N2CCCCCC2)nc2ccccn2c1=O`, the “hERG current change (%, negative = inhibition) at 10uM” value is given as -59.6%.
With `CN(CC(=O)Nc1cccc2ccccc12)c1ccc(S(=O)(=O)N2CCOCC2)cn1` the figure was 11.8%; with `Cc1ccc(C(=O)OCC(=O)Nc2cccc(S(=O)(=O)N3CCOCC3)c2)o1`, -53.1%.
`Cc1sc2ncnc(N3CCN(C(=O)c4ccco4)CC3)c2c1C`: the “hERG current change (%, negative = inhibition) at 10uM” value is listed as -61.8%.
Turning to `N#Cc1cccc(NC(=O)CN2CCCCCC2)c1`, the “hERG current change (%, negative = inhibition) at 10uM” value was -10.9%.
The result for `Cc1ccc(C(=O)OCC(=O)N(C)c2ccccc2)cc1C` reads -9.59%; that for `O=C(Nc1ccc2c(c1)OCO2)Nc1ccc(Cl)cc1Cl`, 9.53%; that for `CCCCN(C)Cc1c(C)[nH]c2ccccc2c1=O`, -2.26%.
The result for `O=C(O)CNC(=O)c1ccccc1NC(=O)c1ccco1` reads 7.93%.
For `COc1cc(Cn2c(=O)c3c(OC)c(C)cnc3n(C)c2=O)cc(OC)c1`, the “hERG current change (%, negative = inhibition) at 10uM” value was 14.1%.
The result for `CCN1CCN(Cc2cc(C(C)(C)C)c(O)c(C(C)(C)C)c2)CC1` reads -26.5%; that for `Cc1cccc(Nc2nc(N)nc(CN3CCN(c4ccccc4)CC3)n2)c1`, -54.5%; that for `Cc1ccc(CN2CCSc3ccc(C(=O)NC4CCN(Cc5ccccc5)CC4)cc32)cc1`, 8.21%.
The result for `CS(=O)(=O)c1ccc(Cl)c(NC(=O)c2cccc(N3C(=O)CCC3=O)c2)c1` reads 0.801%; that for `CCCCOC(=O)C[N+](C)(C)CCOC1CC2CCC1(C)C2(C)C.[Br-]` (stereo not shown), -52.7%; that for `COc1cccc(N2CCN(C(=O)c3cn(Cc4ccccc4)nc3-c3cccnc3)CC2)c1`, -12.9%.
With `Cc1ccc(-n2ncc3c2CC(C)(C)CC3NC(=O)CCN2CCCCC2=O)cc1` (stereo not shown) the figure was 3.16%; with `COc1ccc2cc(C(C)C(=O)N3CCC(C)CC3)ccc2c1` (stereo not shown), -71.9%.
Take `Cc1cc(C)n2nc3nc(N4CCCC4)nc(-c4ccccc4)c3c2n1`: the “hERG current change (%, negative = inhibition) at 10uM” value is given as 7.37%.
With `CCOc1ccc(/C(CCC(=O)O)=N/NC(=S)NC(C)C)cc1` the figure was 14.1%.
With `COc1cc(CNC(C)(C)CO)cc(Br)c1OCc1ccc(Cl)cc1.Cl`, the “hERG current change (%, negative = inhibition) at 10uM” value is -45.7%.
As for `COc1ccc(NC(=O)C2CCCN(c3nccc(C)n3)C2)cc1` (stereo not shown), the “hERG current change (%, negative = inhibition) at 10uM” value is on record as -3.13%.
In the case of `CN(CC(=O)Nc1ccccc1Cl)C(=O)COC(=O)c1ccc(Cl)nc1`, the “hERG current change (%, negative = inhibition) at 10uM” value is recorded as 4.99%.
Regarding `Cl.O=[N+]([O-])c1ccc(N2CCN(Cc3ccccc3)CC2)nc1`, the “hERG current change (%, negative = inhibition) at 10uM” value was -59%.
On to `COc1ccc(CNCCc2ccc3c(c2)OCO3)c(OC)c1OC.O=C(O)C(=O)O`, for which the “hERG current change (%, negative = inhibition) at 10uM” value is on record as -29.9%.
As for `COc1ccc([C@H]2CC(=O)C=C(c3cccc(CO)c3)C2)cc1OC`, the “hERG current change (%, negative = inhibition) at 10uM” value was -63.6%.
Turning to `CN([C@@H](C(=O)OC(C)(C)C)c1ccccc1)S(=O)(=O)c1cccc(S(=O)(=O)N(C)[C@@H](C(=O)OC(C)(C)C)c2ccccc2)c1`, the “hERG current change (%, negative = inhibition) at 10uM” value is 14.3%.
The result for `COc1ccc(-n2c(Cc3cccn3C)nnc2SCC(=O)Nc2ccccc2OC)cc1` reads -38.5%; that for `O=S(=O)(NC1CCCCC1N1CCCCC1)c1ccc(Cl)cc1` (stereo not shown), -5.16%; that for `CCCc1ccc2oc(C(=O)N3CCC(COC)C3)c(C)c2c1` (stereo not shown), -38.4%.
In the case of `COCCC(=O)N1CCCC(CCC(=O)NCc2ccc(F)c(F)c2)C1` (stereo not shown), the “hERG current change (%, negative = inhibition) at 10uM” value is on record as 22.8%.
With `CN(Cc1cn(C)nc1-c1ccccc1F)CC1CCN(Cc2ccccc2)CC1` the figure was -15.6%.
With `CCC1Oc2ccccc2N(CC(=O)NCCCN2CCN(CC)CC2)C1=O` (stereo not shown) the figure was 2.97%; with `CCOc1ccc(NC(=S)Nc2ccc(OCc3ccccc3)cc2)cc1`, 4.64%; with `CC1CCN(C(=O)CSc2nnc(-c3ccncc3)n2C)CC1`, 6.41%.
The result for `N#Cc1cc2c(=O)n3ccccc3nc2n(-c2ccc(Cl)cc2)c1=O` reads 5.19%; that for `COC(=O)Cn1c(=O)c(C(=O)CCl)c(N)n(Cc2ccccc2)c1=O`, -0.133%.
Take `Clc1ccc(C(c2ccc(Cl)cc2)n2cc[n+](CC(OCc3ccc(Cl)cc3Cl)c3ccc(Cl)cc3Cl)c2)cc1.[Cl-]` (stereo not shown): the “hERG current change (%, negative = inhibition) at 10uM” value is reported as -62.8%.
Consider `O=C1CC2(CCCC2)C(=O)N1CN1CCN(S(=O)(=O)c2ccc(Cl)c(Cl)c2)CC1`, for which the “hERG current change (%, negative = inhibition) at 10uM” value is 3.53%.
